Data as given in ChEMBL document CHEMBL3988442, “University of Dundee, Small-Polar-MMV Screening Library” (2021).

Target: T1, Aspartate--tRNA(Asp/Asn) ligase (Mycobacterium tuberculosis (strain ATCC 25618 / H37Rv)) (UniProt P9WFW3)
T1 sequence (whole entry): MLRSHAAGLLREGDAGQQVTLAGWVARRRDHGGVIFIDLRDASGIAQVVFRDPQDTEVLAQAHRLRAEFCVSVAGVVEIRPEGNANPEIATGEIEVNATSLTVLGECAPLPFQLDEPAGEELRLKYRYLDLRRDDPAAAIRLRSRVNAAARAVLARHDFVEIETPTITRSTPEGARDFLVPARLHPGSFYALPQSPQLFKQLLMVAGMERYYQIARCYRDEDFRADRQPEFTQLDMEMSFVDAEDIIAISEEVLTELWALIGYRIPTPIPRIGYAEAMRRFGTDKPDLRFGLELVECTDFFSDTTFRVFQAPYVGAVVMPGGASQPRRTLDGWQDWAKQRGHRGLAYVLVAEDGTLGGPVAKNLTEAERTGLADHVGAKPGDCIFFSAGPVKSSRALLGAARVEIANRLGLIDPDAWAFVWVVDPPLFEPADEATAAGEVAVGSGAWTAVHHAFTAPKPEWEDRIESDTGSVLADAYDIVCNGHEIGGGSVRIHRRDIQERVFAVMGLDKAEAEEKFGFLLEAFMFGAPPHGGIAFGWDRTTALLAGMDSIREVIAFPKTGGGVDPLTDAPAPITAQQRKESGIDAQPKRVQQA
Assay: Assay for Asp RNA synthetase-1 from Mycobacterium tuberculosis
Assay type: functional
Design: scale not given: in the data most compounds retested in dose-response had high values
Conditions: 30 µM

SMILES | Percent Effect
O=c1ccc(-c2ccccc2F)nn1CCN1CCCS1(=O)=O | -1.45%
CS(=O)(=O)CCN1CCC2(CCCN(C3CCOCC3)C2=O)C1 (stereo not given) | 1.8%
CNC(=O)c1cc2c(nc1N(C)C)CCN(S(=O)(=O)CC(C)C)CC2 | -0.801%
CCS(=O)(=O)N1Cc2nccn2CC(Cn2nc(C)nc2C)C1 (stereo not given) | 0.776%
CS(=O)(=O)N1CCC(Oc2cnccn2)CC1 | -0.656%
CCCOc1ccc(CNC2CCCc3c2cnn3CC)cc1OC (stereo not given) | -1.51%
CC(=O)N1CCCC1c1cccc(Cc2ccccc2F)n1 (stereo not given) | -0.134%
CC(C)N(C)C(=O)CN1CCCC(c2ccc(C(=O)O)cc2)C1 (stereo not given) | -0.982%
Cc1nc(CN(C)C2CCN(Cc3sc(C)nc3C)C2)no1 (stereo not given) | 0.197%
CC(C)n1ncc2c1NC(=O)CC21C(=O)Nc2c(Cl)cc(Cl)cc21 (stereo not given) | 0.842%
CC(O)CN1CCN(C(=O)c2ccc(Cn3cccc3)cc2)CC1 (stereo not given) | 11%
CCOC(=O)N1CCN(C(=O)c2sc(-c3ccc(F)cc3)nc2C)CC1 | -0.364%
OC(CN1CCCCCCC1)c1ccc(F)cc1 (stereo not given) | -2.26%
CCC1CN(Cc2ccccc2)CCN1Cc1nnc(C2CCC2)o1 (stereo not given) | -4.92%
O=C(c1ccoc1)N1CCCn2cnc(COCC3CC3)c2C1 | -5.91%
CC(C)C(=O)N1CCCC(c2ncncc2-c2ccncc2)C1 (stereo not given) | -3.04%
COc1c(CNCC(c2cccc(F)c2)N(C)C)c(C(C)C)nn1C (stereo not given) | -3.2%
Cn1cc(CN2CC3(CCN(C(=O)c4ccoc4)C3)C2)cn1 | -2.07%
CN(C)C[C@H]1OC[C@@H]2CCN(C(=O)c3cccn3C)C[C@@H]21 | 0.607%
COc1ccc(C)cc1NC(=O)Nc1cnc(N2CCN(C)CC2)nc1 | 0.539%

SMILES | Percent Effect
c1cnnc(N2CCCC2CNc2ncnc3c2CCC3)c1 (stereo not given) | -0.597%
CC(C)C(=O)N1CCN(C(=O)c2cc(C(C)C)on2)[C@H]2CS(=O)(=O)C[C@H]21 | -1.39%
Cc1nn(C)c(Cl)c1CNCc1cccnc1N1CCN(C)CC1 | -1.56%
Cc1cccc(OCCC(=O)N(C)CCC#N)c1C | 0.839%
CC(NC(=O)NCC1(c2ccccc2)CCC1)c1nncn1C (stereo not given) | 0.759%
CC(C)c1n[nH]c(C(=O)Nc2cc[nH]n2)c1Br | -4.43%
COCCN1CCN(Cc2cccc(OCC(N)=O)c2)CC1C (stereo not given) | -6.54%
CCSc1ccc(C(=O)Nc2c(C)nn(C(C)C)c2C)cn1 | -2.39%
O=C1CC2(CCN(c3nncs3)C2)CN1c1ccccc1 (stereo not given) | 2.1%
CCc1noc(C)c1C(=O)N1CCCC1Cn1nc(C)cc1C (stereo not given) | 0.674%
CCc1nnc(CN(C)c2nc(C(C)C)nc3c2cnn3C)o1 | 5.74%
CCS(=O)(=O)NCCNC(=O)c1cc(Cl)c2c(c1)OCCCO2 | 5.01%
O=C(CSc1ncccn1)N1C[C@H]2CC[C@@H]1CN(Cc1ccncc1)C2 | 3.45%
O=C(c1ccnnc1)N1C[C@@H](OCC2CCOCC2)[C@H]2OCCC[C@H]21 | -5.57%
Cc1nc(N2CCCCC2)ncc1-c1cc(O)[nH]n1 | -0.348%
Cc1nc(C)n(CC2CCCN(CC(=O)Nc3nncs3)C2)n1 (stereo not given) | -4.19%
CC(O)CN1CCC(CNCc2cccc(OC(C)C)c2)CC1 (stereo not given) | 3.21%
O=C(c1cscn1)N1C[C@@H]2C[C@@H](c3nnc(C4CC4)o3)O[C@@H]2C1 | 1.21%
CCCn1[nH]cc/c1=N\C(=O)CN1CCCC1c1c(C)nn(C)c1C (stereo not given) | -0.979%
N#Cc1ccc(C(=O)N2CCC3(CC2)C(=O)Nc2ccccc23)cn1 | 6.62%
